Source: PubChem BioAssay

Target: Tumor necrosis factor receptor superfamily member 10B (Homo sapiens) (UniProt O14763)
Test: caspase-8 TRAIL sensitization, hit retest, confirmation, cell-based, NB7+caspase-8, with/without TRAIL, luminescence panel (AID 651596)
Conditions: NB7 neuroblastoma + caspase-8, TRAIL sensitization, luminescence viability, with TRAIL, mean of runs, at 10 µM, stronger effect = higher value; in the data active = activity above about 50%; inactive = the rest

Tumor necrosis factor receptor superfamily member 10B (Homo sapiens), sequence (O14763 whole entry, looked up): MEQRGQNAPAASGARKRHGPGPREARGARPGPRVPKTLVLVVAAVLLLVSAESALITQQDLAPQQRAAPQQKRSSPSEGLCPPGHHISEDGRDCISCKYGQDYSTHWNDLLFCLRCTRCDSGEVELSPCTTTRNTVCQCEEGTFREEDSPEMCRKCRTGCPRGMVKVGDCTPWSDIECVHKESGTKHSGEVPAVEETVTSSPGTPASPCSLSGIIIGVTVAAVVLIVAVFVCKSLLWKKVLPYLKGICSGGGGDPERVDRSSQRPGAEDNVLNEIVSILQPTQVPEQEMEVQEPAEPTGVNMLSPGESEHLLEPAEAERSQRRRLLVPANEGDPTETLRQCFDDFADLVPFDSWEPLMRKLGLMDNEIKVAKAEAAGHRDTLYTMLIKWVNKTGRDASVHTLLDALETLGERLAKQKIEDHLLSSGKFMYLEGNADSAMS

Row | SMILES | activity
1 | COc1ccccc1C/C(N)=N/OC(=O)c1cccc([N+](=O)[O-])c1 | 89.8%
2 | O=C(CCl)N(c1ccccc1)c1c[nH]c2ccccc12 | 99.5%
3 | CC1(C)CC(=O)c2sc(NC(=O)c3cccs3)nc2C1 | 91.9%
4 | C#CCSc1nnc(-c2sc(-c3ccccc3)nc2C)n1C | 84.7%
5 | COc1ccc(/C=C/C(=O)c2ccc([N+](=O)[O-])o2)cc1 | 35.2%
6 | c1ccc(-c2cc3cc4c(cc3cn2)OCO4)cc1 | 43.8%
7 | CC(C)CC(NC(=O)c1ccc(Cl)cc1)C(=O)OCC(=O)c1ccc2c(c1)NC(=O)CO2 (stereo not given) | 71.7%
8 | CCOc1ccc(N=Cc2c(C)[nH]n(-c3nc4ccccc4[nH]3)c2=O)cc1 | 87.4%
9 | O=S(=O)(Nc1nc2ccccc2nc1N1CCc2ccccc2C1)c1ccc(Br)cc1 | 55.5%
10 | COc1ccc(-c2cc3ccccc3c(=O)o2)cc1 | 49.4%
11 | C#Cc1ccc(NC(=O)C2(C)CCN2C(=O)CC(c2ccccc2)c2ccccc2)cc1 (stereo not given) | 94.4%
12 | CCN1CCC(O)(/C=C/c2ccc(C(C)C)cc2)C(C(=O)/C=C/c2ccc(C(C)C)cc2)C1 (stereo not given) | 87.8%
13 | CC(C)(C)OC(=O)NCCCCCNC(=O)c1[nH]cnc1C(=O)Nc1cc(Br)ccc1F | 78.2%
14 | Cc1[nH]cnc1C(=O)N/N=C/c1c(Cl)cccc1Cl | 58.7%
15 | COc1cccc(/C=C2/Sc3ccc(C(=O)NCCN4CCCCCC4)cc3NC2=O)c1 | 36%
16 | O=C(Nc1ccc(Cl)cc1)Nc1ccccc1C(=O)O | 58.3%
17 | CC(=O)c1c(C)[nH]c(C(=O)Nc2nc(C)cs2)c1C | 80.2%
18 | COc1cc(SC#N)ccc1N=Cc1c(C)[nH]n(-c2ccc(C)c(C)c2)c1=O | 93%
19 | CCCOc1ccc(-c2cn3ccccc3n2)cc1[N+](=O)[O-] | 57%
20 | OCC1OC(n2cnc3c(NCc4ccco4)ncnc32)C(O)C1O (stereo not given) | 46.1%
21 | CN(C)CCNC(=O)c1cccc(-c2cc(NC=O)c3ncc(-c4cccc(C(F)(F)F)c4)n3c2)c1 | 99.4%

Test system: not listed separately
Test: as above
Conditions: NB7 neuroblastoma + caspase-8, without TRAIL, luminescence viability, without TRAIL, mean of runs, at 10 µM

Row | SMILES | activity
22 | Cc1c(P(=S)(c2ccccc2)c2ccccc2)[n+]2ccccc2n1C/C=C/c1ccccc1 | 56.9%
23 | CN1/C(=C\C(=O)c2cccs2)Sc2ccccc21 | 61%
24 | COc1ccc(C2CC(c3ccc(Br)cc3)=NN2C(=O)CSC2=NN3CCCC(=O)N=C3S2)cc1 (stereo not given) | 90.9%
25 | O=C(Nc1ccc(-c2nc3ccccc3o2)cc1)C1CCCO1 (stereo not given) | 43%
26 | C=CCOC(=O)c1sc(NC(=O)c2ccco2)nc1C | 40.2%
27 | COc1ccc(-c2ccc3ccccc3n2)cc1 | 16%
28 | COc1cccc2cc(-c3nc4ccccc4[nH]3)c(=O)oc12 | 61.1%
29 | O=C(CCl)N(O)c1ccc(C=Cc2ccccc2)cc1 | 53.7%
30 | CN(C)CC(O)c1ccc(C=Cc2ccc(Cl)cc2)cc1 (stereo not given) | 97.2%
31 | COc1ccc(-c2cc(=O)c3ccccc3s2)cc1 | 62%
32 | Cc1ccnc(NC(=O)c2sc3ccccc3c2Cl)c1 | 90.8%
33 | OCC1OC(n2cnc3c(=S)nc[nH]c32)CC1O (stereo not given) | 35.7%
34 | C/C(=N\Nc1nc2ccccc2s1)c1cccs1 | 30.2%
35 | COc1ccc2cc3cc(C(=O)N4CCCCCC4)oc3nc2c1 | 41.9%
36 | Nc1c2c(nc3sc4c(c13)CCCCC4)CCCCC2 | 47.8%
37 | Cc1ccc(C(=O)Nc2ccc3c(c2)OCCO3)cc1 | 90.2%
38 | CN(C)CCCNC(=O)C[C@H]1C[C@H](C(=O)N2CCCCC2)[C@@]2(CCc3ccccc3)c3[nH]c4ccc(Cl)cc4c3CCN2C1=O | 82.6%
39 | COc1ccc(/C=C/c2cc(-c3ccc(C)cc3)o[n+]2C)cc1 | 90.6%
40 | COc1ccc(/C(N)=N/OC(=O)c2ccc(OC)c([N+](=O)[O-])c2)cc1OC | 84.7%
41 | COc1ccccc1C/C(N)=N/OC(=O)c1cccc([N+](=O)[O-])c1 | 69.6%
42 | O=C(CCl)N(c1ccccc1)c1c[nH]c2ccccc12 | 99%
43 | CC1(C)CC(=O)c2sc(NC(=O)c3cccs3)nc2C1 | 94.2%
44 | C#CCSc1nnc(-c2sc(-c3ccccc3)nc2C)n1C | 90%
45 | COc1ccc(/C=C/C(=O)c2ccc([N+](=O)[O-])o2)cc1 | 80.8%
46 | c1ccc(-c2cc3cc4c(cc3cn2)OCO4)cc1 | 29%
47 | CC(C)CC(NC(=O)c1ccc(Cl)cc1)C(=O)OCC(=O)c1ccc2c(c1)NC(=O)CO2 (stereo not given) | 97.4%
48 | CCOc1ccc(N=Cc2c(C)[nH]n(-c3nc4ccccc4[nH]3)c2=O)cc1 | 86.2%
49 | O=S(=O)(Nc1nc2ccccc2nc1N1CCc2ccccc2C1)c1ccc(Br)cc1 | 66.2%
50 | COc1ccc(-c2cc3ccccc3c(=O)o2)cc1 | 56.6%
